# From PubChem BioAssay (NCI)
# The panel holds about 83,000 compounds, 20% with a hit somewhere; the sample as a whole holds those more often.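 Treatment: one concentration, 48 hours, 96-well format. Scoring: percent growth, with anything below 10 considered active.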 A number with no mark means an inactive call. Calls of active or inactive are those of the source.
# Test system: DU-145 prostate
# Assay: NCI-60 one-dose screen, 48 h (100 = growth as untreated, 0 = no growth, -100 = all killed)
# Details: 10 µM unless noted
row,Structure (SMILES),growth
1,COCc1c(-c2ccc(NC(=O)Nc3cc(C(F)(F)F)ccc3F)c(F)c2)c2c(N)ncnn2c1CN1CCOCC1,-4% (active)
2,COC(=O)[C@@H](NC(=O)[C@@H](OC)[C@@H]1Cc2cc3cc(OC4CC(OC5CC(O)C(O)C(C)O5)C(O)C(C)O4)c(C)c(O)c3c(O)c2C(=O)[C@H]1OC1CC(OC2CC(OC3CC(C)(O)C(O)C(C)O3)C(O)C(C)O2)C(O)C(C)O1)C(C)C (some centres not stated),7.21% (active)
3,Cc1ccc(Nc2nccc(N(C)c3ccc4c(C)n(C)nc4c3)n2)cc1S(N)(=O)=O,39.4%
4,CCN(CCO)CCCOc1ccc2c(Nc3cc(CC(=O)Nc4cccc(F)c4)[nH]n3)ncnc2c1,56.6%
5,COc1ccc(Cc2cc(-c3ccccc3C)n[nH]c2=O)cc1,93.2%
6,Clc1ccc(C(Cn2ccnc2)OCc2ccsc2Cl)c(Cl)c1 (configuration not stated),90.3%
7,COc1ccc(/C(C)=C(\c2ccc(Cl)cc2)c2ccc(OCCN3CCCCCC3)cc2)cc1,70.1%
8,CCCCCc1ccc(C)cc1OC(=O)CCl,109%
9,COc1ccc(-c2ccc3ncc4c(c3c2)n(-c2ccc(N3CCNCC3)c(C(F)(F)F)c2)c(=O)n4C)cn1,-89.4% (active)
10,COc1cc(OC)c(/C=C/S(=O)(=O)Cc2ccc(OC)c(NCC(=O)O)c2)c(OC)c1,7.91% (active)
11,COC1CCC(N2C(=O)CNc3ncc(-c4ccc(C(C)(C)O)nc4)nc32)CC1 (configuration not stated),4.44% (active)
12,C[C@@H](Oc1cc(-n2cnc3ccc(CN4CCN(C)CC4)cc32)sc1C(N)=O)c1ccccc1C(F)(F)F,2.67% (active)
